The source of these data is PubChem BioAssay (EPA / NIEHS).

More than one record can exist for a structure, and the calls need not agree. Activity calls are given as the source filed them. How the source made its calls: active means hit-call score of the fitted dose curve at least 0.9, where 1 is the maximum; inactive means score below 0.9.

This assay in a line: CCTE_Shafer_MEA_dev_per_burst_spike_percent: CCTE's Neural Network Formation Assay for Percent of Spikes in a Burst, Shafer Lab (AID 2284032). The procedure: CCTE_Shafer_MEA_dev assay is conducted using Axion Biosystems 48 well microelectrode array (MEA) plates and Maestro recording system. Each well of the MEA plate contains a grid of 16 microelectrodes embedded in the culture surface. Electrically active cells, such as neurons, can be cultured over the electrodes, and electrical activity in these cells can be recorded extracellularly. The spontaneous firing of neurons is captured from each electrode on a microsecond timescale providing both temporally and spatially precise data. […] The CCTE_Shafer_MEA_dev assay uses primary cultures of rat cortical neurons. Recordings are made on days post-plating 5, 7, 9 and 12. As these cultures mature over time, neural networks develop functional activity and form cohesive networks in which electrical activity can be highly coordinated. CCTE_Shafer_MEA_dev_per_burst_spike_percent is 1 of 19 assay components of the CCTE_Shafer_MEA_dev assay. It measures the percentage of spikes (action potential firings) in a single-electrode burst (temporally-clustered group of spikes) as the total number spikes in bursts divided by the total number of spikes during a recording in a microelectrode array (MEA) using Axion Biosystems Maestro 768 channel amplifier with the AxIS adaptive spike detector. The percent of spikes in bursts is averaged across the actively bursting electrodes to report a well-mean value. To collapse across multiple recordings made on days post-plating 5, 7, 9 and 12, the trapezoidal area-under-the-curve of the component is calculated.Data from the assay component CCTE_Shafer_MEA_dev_per_burst_spike_percent was analyzed into 1 assay endpoint. This assay endpoint, CCTE_Shafer_MEA_dev_per_burst_spike_percent, was analyzed in the negative analysis fitting direction relative to DMSO as the negative control and baseline of activity. Using a type of functional reporter, gain or loss-of-signal activity can be used to understand electrical activity.
On the day prior to culture, each well was coated thoroughly with 150 uL of 0.05% polyethyleneimine (PEI, Sigma Cat P3143) in 50 mM HEPES (Sigma Cat H7523) at a pH of 8. The plate was incubated at 37C for one hour. PEI was rinsed out with 500 uL of sterile water three times. Plates were stored at 4C until the day of culture. This culture was plated at a seeding density of 1.5 x 10^5 cells/well on a 48-well MEA plate, prepared as described above. Cells were administered via a 25 uL media/laminin ([…]; Sigma Cat L2020-1MG) drop directly onto the microelectrode array, as adding the cells with the laminin results in better attachment than pre-coating with laminin. After 2 hours, an additional 475 uL of cortical media was added and the cells returned to the incubator. Exposure starts at day 0 of plating and is continued over twelve days of network development until the experiment is terminated. Cells are fed with fresh medium on DIV 5 and 9, following the recordings on those days. The entire volume of media in the well is exchanged and any vehicle or compound treatment is renewed. Complete details are found in OP-NHEERL/ISTD/SBB/TJS/2015-03-r0 (available on request, email shafer.tim@epa.gov). Measurement of the electrical activity is non-invasive, and recordings can be made from the same plate over multiple different days of the culture. In cortical neurons, this allows for the measurement of extracellular action potentials over the period during which networks form in the MEA plate.
As to `CC(=O)Nc1ccc(O)cc1`, the call was inactive.
Take `CC(C)c1c(C(=O)Nc2ccccc2)c(-c2ccccc2)c(-c2ccc(F)cc2)n1CC[C@@H](O)C[C@@H](O)CC(=O)O`: the AC50 was 0.00992 µM (active).
Consider `O=C(O)CCC(F)(F)C(F)(F)C(F)(F)C(F)(F)C(F)(F)F`, for which the compound was called inactive.
Consider `FCOC(C(F)(F)F)C(F)(F)F`, for which the call was inactive.
In the case of `O=C(CCCN1CCC(O)(c2ccc(Cl)cc2)CC1)c1ccc(F)cc1`, the AC50 was 4.18 µM (active).
Still for that read-out and setting: for `CN(C)CCOC(c1ccccc1)c1ccccc1` the value was 10 µM (active); for `O=C(CC(=O)C(F)(F)C(F)(F)C(F)(F)F)c1cccs1`, 8.19 µM (active); for `Nc1ccn([C@@H]2O[C@H](CO)[C@@H](O)C2O)c(=O)n1` (some centres not stated), 0.341 µM (active).
With `O=C(F)C(F)(F)C(F)(F)C(F)(F)C(=O)F`, the compound was called inactive.
Take `CN(Cc1cnc2nc(N)nc(N)c2n1)c1ccc(C(=O)N[C@@H](CCC(=O)O)C(=O)O)cc1`: the AC50 is 0.0318 µM (active).
On to `O=CC(F)(F)C(F)(F)C(F)(F)C(F)F`, for which the compound was classed as inactive.
For the compound `O=CC(F)(F)C(F)(F)C(F)(F)F`, the compound was called inactive.
Consider `OCC(F)(F)C(F)(F)C(F)(F)C(F)(F)C(F)(F)C(F)(F)C(F)(F)C(F)(F)C(F)(F)C(F)(F)C(F)(F)F`, for which the AC50 was 15 µM (active) and the compound was called inactive.
`FC(F)=C(F)C(F)(F)C(F)(F)C(F)(F)C(F)F`: the compound was called inactive.
Regarding `O=P(O)(O)CCC(F)(F)C(F)(F)C(F)(F)C(F)(F)C(F)(F)C(F)(F)F`, the result was inactive.
On the same count and under the same terms, for `O=C1NS(=O)(=O)c2ccccc21` the value was “inactive”.
Take `COC(=O)C(F)(F)C(F)(F)C(F)(F)F`: the result was inactive.
Turning to `O=C(C=C(O)C(F)(F)F)C(F)(F)F`, the call was inactive.
Same read-out and setting: the result for `CN(CCO)S(=O)(=O)C(F)(F)C(F)(F)C(F)(F)C(F)(F)C(F)(F)C(F)(F)C(F)(F)C(F)(F)F` reads “inactive”; that for `O=C(O)C(F)(F)OC(F)(F)C(F)(F)OC(F)(F)C(F)(F)OC(F)(F)C(F)(F)C(F)(F)C(F)(F)F`, “inactive”; that for `C=CC(F)(F)C(F)(F)C(F)(F)C(F)(F)F`, “inactive”.
Consider `O=P(O)(O)CCC(F)(F)C(F)(F)C(F)(F)C(F)(F)C(F)(F)C(F)(F)C(F)(F)C(F)(F)F`, for which the AC50 is 4.78 µM (active).
In the case of `NC(C(F)(F)F)C(F)(F)F`, the compound was classed as inactive.
Same read-out and setting: for `O=C(OC(=O)C(F)(F)C(F)(F)F)C(F)(F)C(F)(F)F` the value was “inactive”; for `COC(=O)C(F)(F)C(F)(F)C(F)(F)C(F)(F)C(F)(F)F`, “inactive”.
On the same count and under the same terms, the result for `O=C(F)C(F)(F)C(F)(F)C(F)(F)C(F)F` reads “inactive”.
